Experimental findings from PubChem BioAssay AID1259415 (National Center for Advancing Translational Sciences (NCATS), 2018) are described below.

Structures are written as SMILES. The campaign covered roughly 410,000 compounds. About 18,000 (4.4%) were called active. About 7% were inconclusive and are not listed. The entries come from a sample that favours actives as a whole. A number with no mark means an inactive call. Cut-off read from the data, not from the text of the source: active = activity change below about -60%; inconclusive = no clear call, values can overlap the other calls; inactive = above about -39%.
% is set by controls: 0 for no effect and ±100 for the full control effect.

The nature of the test: qHTS Assay for inhibitors of the human cytomegalovirus (HCMV). The settings on record: HFF cells, HCMV-luciferase reporter, 72 h; at 57.5 µM; stronger effect = lower value. The source says:
NCGC Assay Overview: Infection with human cytomegalovirus (HCMV) continues to pose significant threats for pregnant women and immunocompromised hosts. HCMV causes serious morbidity and mortality in transplant recipients, and congenital HCMV is the leading infectious cause of mental retardation and deafness in children. In the 1990s, the annual costs associated with the disease burden of congenital CMV were estimated at around $2 billion. A HCMV vaccine is not available yet and HCMV therapies result in intolerable side effects and emergence of drug resistant viruses. […] Towards this goal we have developed and characterized a luciferase HCMV reporter that was initially used in 96 well plates and then optimized to 1536-well plates for utilization in screening of the MLSMR collection, the NGCG diversity collection and the NCGC Pharmaceutical Collection of approved and investigational drugs.
NCGC Assay Protocol Summary:
This is a cell-based assay for HCMV inhibition in HFFs cells. The screening used 2 compound doses and the HCMV-luciferase at MOI of 1 PFU/cell. Cells were treated and infected with HCMV. At 72 h post infection cell lysates were collected and luciferase activity was determined using the Glomax-Multi + Detection System (Promega, Madison, WI). Data were normalized to the controls for basal activity (buffer only) and known HCMV inhibitors Salinmoycin.
1536-well assay protocol for the assay:
(1) Add 3 ul CMV/HFF cell culture. 1000 cells/well in DMEM nirmal media.
(2) Incubate 16 hr at 37C.
(3) Add 23 nl control compound, 10uM of Salinomycin.
(4) Add 23 nl compounds in DMSO solution.
(5) Add 3 ul CMV suspension. Final 1 puf/ul, Virus stock 2000pfu/ul
(6) Incubate 72 hrs at 37C.
(7) Add 4 ul OneGlo Luc Reagent.
(8) Incubate 5 min at room temperature.
As to `CCOC(=O)c1c(C)[nH]c(C)c1S(=O)(=O)N1CCC(C(=O)Nc2ccc(C)c(Cl)c2)CC1`, the activity change, negative = inhibition was 1.11%.

Turning to `Cc1ccsc1C(=O)C1CCCN(Cc2ccc(O)cc2)C1` (centres undefined), the activity change, negative = inhibition is 66.6%.

In the case of `O=C(Oc1cccc(C(=S)N2CCOCC2)c1)c1cccc(Cl)c1`, the activity change, negative = inhibition is -4.94%.

For the compound `COC(=O)C(O)(c1ccc(NC(=O)c2ccco2)c(OC)c1)C(F)(F)F` (centres undefined), the activity change, negative = inhibition was 14.6%.

As for `CSc1ccccc1-c1nnc(NC(=O)c2ccc3c(c2)OCCO3)o1`, the activity change, negative = inhibition was 21.3%.

As to `COc1cc(Cl)c(C)cc1NC(=O)CSc1nnc(CN2CCCC2)o1`, the activity change, negative = inhibition is -9.81%.

As to `Cn1c(=O)c2c(SCC(=O)N3CCc4ccccc43)nc(-c3ccc(Cl)cc3)nc2n(C)c1=O`, the activity change, negative = inhibition is 17.9%.

As for `CCOc1ccc(NC(=O)c2cc3c(=O)n(Cc4cccs4)ccc3nc2C)cc1`, the activity change, negative = inhibition was -12.4%.

Take `CC(C)NC(=O)Nc1cccc2c1O[C@@H](CN(C)S(=O)(=O)c1ccc(F)cc1)[C@@H](C)CN([C@H](C)CO)C2=O`: the activity change, negative = inhibition was 7.5%.

`CN(c1ccccc1)S(=O)(=O)c1cc(C(=O)OCC(=O)N2CCN(C(=O)c3ccco3)CC2)ccc1Cl`: the activity change, negative = inhibition is -12%.

Turning to `COc1ccc(C)cc1N(CC(=O)N1CCC(C)CC1)S(=O)(=O)c1ccc(C)cc1`, the activity change, negative = inhibition is -13.7%.

With `Cc1ccc(Cn2c(CNC(=O)Cc3cccc(C)c3)nc3cccnc32)cc1`, the activity change, negative = inhibition is -7.33%.

As for `COC(=O)c1ccc(CSc2nnc(NC(C)C)s2)cc1`, the activity change, negative = inhibition was -2.57%.

On to `COc1cccc2sc(Nc3nc(C)c(C(C)=O)s3)nc12`, for which the activity change, negative = inhibition is -77% (active).

For `CC1=C[C@H]2Cc3cc(C)cc(C)c3S(=O)(=O)[C@@H]2C=C1`, the activity change, negative = inhibition was -67.4% (active).

Turning to `Cc1cccc(NS(=O)(=O)c2ccc(C)c(C(=O)NCC(c3ccccc3)N(C)C)c2)c1` (centres undefined), the activity change, negative = inhibition is -101% (active).

Consider `O=c1oc(-c2ccco2)nc2sc3c(c12)CCCCC3`, for which the activity change, negative = inhibition is 69%.

`O=C(CNC(=O)c1n[nH]c2ccccc12)Nc1cc(Cl)ccc1Cl`: the activity change, negative = inhibition is 12.1%.

As for `Cn1nccc1C(=O)NC1CCCc2c1cnn2-c1ccccc1F` (centres undefined), the activity change, negative = inhibition is -80% (active).

Take `CCOC(=O)N1CCN(C(=O)C2CCN(S(=O)(=O)c3cc(Cl)ccc3OCC)CC2)CC1`: the activity change, negative = inhibition was -87% (active).

For `CC(=O)Nc1c(C)nn(-c2ccccc2)c1N1CCC(C(=O)Nc2cc(Cl)ccc2C)CC1`, the activity change, negative = inhibition was 54.8%.

Take `FC(F)(F)c1nnc2c3ccccc3c(Cl)nn12`: the activity change, negative = inhibition is -86.4% (active).

As for `COc1ccccc1CNC(=O)C(=O)NCC(c1ccco1)S(=O)(=O)c1ccc(F)cc1` (centres undefined), the activity change, negative = inhibition is -13.4%.

In the case of `Cc1c(C)n(Cc2ccc(Cl)cc2)c2ccc(C(=O)N3CCN(c4ccccc4F)CC3)cc12`, the activity change, negative = inhibition was 0%.

Regarding `CC1=CC(=Cc2sc3ccccc3[n+]2C)C=C(C)O1`, the activity change, negative = inhibition was -100% (active).

`CCOC(=O)c1ccc(NC(=O)C2CC(=O)NC(=Nc3ccc(C)c(C)c3)S2)cc1` (centres undefined): the activity change, negative = inhibition is -14.2%.

`COc1cc(C(=O)NCCS(=O)(=O)N2CCN(c3ccccc3)CC2)cc(OC)c1OC`: the activity change, negative = inhibition is 38.7%.

Take `CN1c2ccccc2[C@@]2(CCN=C2N2CCOC2=O)[C@H]1c1cn(C)c2ccccc12`: the activity change, negative = inhibition was 7.43%.

Take `Cc1cc(NS(=O)(=O)c2ccc3oc(=O)c4ncn(C)c4c3c2)ccc1Br`: the activity change, negative = inhibition was -24.9%.

For the compound `CCOC(=O)c1c(NC(=O)C2CCN(S(=O)(=O)c3ccc(Cl)cc3)CC2)sc2c1CCCC2`, the activity change, negative = inhibition was -10.4%.

On to `Cc1ccc(S(=O)(=O)Nc2ccc3ncccc3c2)cc1`, for which the activity change, negative = inhibition was -97.8% (active).

With `COc1ccc(NC(=O)CCCc2nnc3n(CCC(C)C)c(=O)c4sccc4n23)c(OC)c1`, the activity change, negative = inhibition is 12.6%.

Take `CCCCN1C(=O)c2[nH]nc(-c3ccccc3O)c2C1c1cccc(OCc2ccccc2)c1` (centres undefined): the activity change, negative = inhibition is -19%.

As to `CCN(CC)C(=O)CSc1nc2cc3c(cc2c(=O)n1CCCC(=O)NCc1ccc2c(c1)OCO2)OCO3`, the activity change, negative = inhibition was -89.8% (active).

In the case of `CSc1nc(C)nc2c1c(=O)n(C)c(=O)n2C`, the activity change, negative = inhibition is 6.36%.

As for `COc1ccc(Cn2c(=O)oc3ccccc32)cc1`, the activity change, negative = inhibition was 6.27%.

For `CCOC(=O)c1c(S(=O)(=O)N2CCCC(C(=O)NCc3ccc(F)cc3)C2)c(C)n(CC)c1C` (centres undefined), the activity change, negative = inhibition is -1.02%.

Regarding `CSCCC(NC(=O)c1ccco1)C(=O)Nc1cc(C)ccn1` (centres undefined), the activity change, negative = inhibition was 47.1%.

Regarding `CCC1CCCCN1CCCNC(=O)c1cc2c(Cl)nc3ccccc3c2s1` (centres undefined), the activity change, negative = inhibition is -99.5% (active).

In the case of `CN(c1ccccc1)c1nc(N)c([N+](=O)[O-])c(NCc2ccco2)n1`, the activity change, negative = inhibition was -22.9%.

Consider `Cc1ccc(NC(=O)c2ccc(CSc3ncnc4nc[nH]c34)cc2)c(C)c1`, for which the activity change, negative = inhibition is -37%.

As to `CCN1CCN(Cc2c(O)ccc3oc(C)c(C(=O)Nc4ccc(C)cc4C)c23)CC1`, the activity change, negative = inhibition was -4.07%.

Turning to `Cc1csc2nc(COC(=O)c3ccc(NC(=O)COc4ccccc4F)cc3)cc(=O)n12`, the activity change, negative = inhibition was 14.4%.

With `N#C/C(=C(\O)CCl)c1nnc2n1CCCCC2`, the activity change, negative = inhibition was -20.4%.
